Shown are actives, neighbours in structure and some others; about 8% of the full set was active somewhere.
HT1080 IDH1KD tx: HT-1080 IDH1 knockdown cell toxicity (counter line); HT-1080 IDH1 knockdown viability, ATP luminescence, 48 h; Potency, µM (series often up to 46.1 µM), inactives show top-dose activity, negative = toxicity, hits mostly cytotoxic; 360,000 compounds, 2% hits;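 note: 0% = DMSO wells and -100% = cell-free medium wells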
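CellTiter-Glo luminescence after 48 h compound exposure at 37 degrees C of IDH1-knockdown HT-1080 cells in 5% FBS RPMI. %Activity scaled between DMSO wells and cell-free media wells, with curves fitted and assigned curve classes.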
KB-3-1 cytotox: kills parental KB-3-1 adenocarcinoma cells | 400,000 compounds, 1.4% hits | AID 1347075 | Potency, µM (series often up to 46.1 µM), usual class: cytotoxic | KB-3-1 viability, CellTiter-Glo ATP luminescence, 72 h; note: % is set by controls: 0 for no effect and ±100 for the full control effect; nearly all actives have a fitted effect of over 60% in size
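Luminescent ATP read-out (CellTiter-Glo) measures survival of drug-naive KB-3-1 cells after 72 h compound exposure at 37 °C. Titration series was screened from lowest to highest concentration, with DMSO vehicle plates as background controls.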
HT1080NT lethal: kills 2HG-producing HT-1080-NT fibrosarcoma cells. 360,000 compounds, 1.6% hits. Potency, µM (titrated, usually from 46.1 µM), for inactives: at the top dose activity, negative = less viability, most hits filed as cytotoxic. HT-1080-NT fibrosarcoma viability, CellTiter-Glo ATP luminescence, 48 h. AID 686970;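 note: NT is the 2HG producing partner of a matched IDH1 knockdown line; 0% = DMSO-treated cells and -100% = media-only wells without cells; nearly all actives have a fitted effect of over 55% in size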
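HT-1080-NT fibrosarcoma cells (2HG-overproducing), 750 cells/well in RPMI with 5% FBS, dosed after 2 h and incubated 48 h at 37C. CellTiter-Glo luminescence normalized to DMSO and no-cell wells; concentration-response curves fitted and classed.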
SW480 rerep: induces DNA re-replication in SW480 colon adenocarcinoma cells. Potency, µM (titrated, usually from 46.1 µM), for inactives: at the top dose re-replication activation, hits mostly activators. SW480 DNA re-replication, Hoechst DNA content imaging, 48 h. 340,000 compounds, 1.8% hits; note: % of control where 0% means no effect; nearly all actives have a fitted effect of over 55% in size
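Hoechst fluorescence of nuclei (405 nm excitation, 500-530 nm emission) measured by plate-scanning imager after 48 hr compound exposure at 37 C; re-replication scored as increased number of nuclei with elevated intensity.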
KB-V1 MDR tox: kills drug-selected multidrug resistant KB-V1 cells; KB-V1 MDR cells viability, CellTiter-Glo, 72 h; Potency, µM (doses to about 46.1 µM), hits mostly cytotoxic; 400,000 compounds, 3.4% hits; AID 1347076; note: % is set by controls: 0 for no effect and ±100 for the full control effect; nearly all actives have a fitted effect of over 60% in size
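Potencies derive from concentration-effect curves fitted to normalized luminescence (CellTiter-Glo) of KB-V1 cells treated for 72 h at 37 degrees C in phenol-red-free DMEM containing 10% FBS.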
MCF10A rerep: inducers of DNA re-replication in MCF 10A breast cells; Potency, µM (top dose mostly 46.1 µM), for the others: at the top dose activity, positive = re-replication, usual class: activators; 350,000 compounds, 2.9% hits; MCF 10A DNA re-replication, Hoechst nuclear intensity, 48 h; note: % of control where 0% means no effect; nearly all actives have a fitted effect of over 50% in size
Active calls of the source: *; i = inactive; ? = inconclusive; . = no result shown. Calls come from the whole dose curve; as a rule, active = well fitted curve in the direction sought with a large enough effect; inconclusive = small, poorly fitted or top-dose-only effect, or another doubt; inactive = no such curve, though single readings can be large; an effect the other way counts as inactive or inconclusive. Potency is the fitted concentration of half-maximal effect.

SMILES | HT1080 IDH1KD tx | KB-3-1 cytotox | HT1080NT lethal | SW480 rerep | KB-V1 MDR tox | MCF10A rerep
Cn1cc(-c2coc3c(C(=O)NCc4cccnc4)cccc23)cn1 | -1% | i | 1% | . | i | .
COc1cc(OC)cc(C(=O)NNC(=O)c2nn(C)c(=O)c3ccccc23)c1 | 23% | ? | 15% | -3% | 13µM* | -2%
O=C1CCc2cc(S(=O)(=O)Nc3ccc(Cl)c(Cl)c3)c(F)cc2N1 | . | i | . | . | ? | .
COc1ccc(CCn2c(=O)c3cccnc3n(CC(=O)Nc3c(C)cc(C)cc3C)c2=O)cc1OC | . | i | . | . | i | .
CCOC(=O)c1c(NC(NC(C)=O)C(Cl)(Cl)Cl)sc2c1CCCC2 (configuration not stated) | -29% | ? | ? | 8% | i | 21µM*
CCc1ccc(NC(=O)c2ccc3c(c2)c(C)c(C)n3Cc2ccccc2)cc1 | . | ? | . | . | 8.2µM* | .
O=C1CC(N2CCN(c3ccc(O)cc3)CC2)C(=O)N1Cc1cccs1 (configuration not stated) | ? | i | ? | 1% | i | 5%
COCCN1C(=O)c2oc3ccc(C)cc3c(=O)c2C12C(=O)N(C)c1ccccc12 (configuration not stated) | . | i | . | . | i | .
CC(=O)c1cccc(NC(=O)COc2ccccc2C(=O)Nc2ccccc2)c1 | . | i | . | . | i | .
CC(C)(C)c1ccc(C(=O)NNC(=S)NC(=O)c2cccnc2)cc1 | ? | ? | ? | 15µM* | ? | 9%
CCOc1ccc(N2C(=O)CC(Sc3nnnn3-c3ccccc3)C2=O)cc1 (configuration not stated) | 15µM* | i | -28% | 16µM* | i | ?
O=C(CSCc1c(Cl)cccc1Cl)Nc1ccc2c(c1)OCCO2 | -6% | ? | 4% | ? | 10µM* | -30%
CCn1c(SCC(=O)N2CCCCCC2)nc2ccccc2c1=O | 3% | i | -8% | 5% | 9.2µM* | ?
O=[N+]([O-])c1c(NCCCO)cc(N2CCN(Cc3ccc4c(c3)OCO4)CC2)c2nonc12 | -22% | i | -22% | -3% | 16µM* | ?
Cc1ccc(-c2nc3scc(CCNC(=O)Cc4ccc(Cl)cc4)n3n2)cc1 | . | i | . | . | i | .
Cc1ccc2nc(C3CCCCC3)c(CC(C)(C)C)n2c1 | ? | i | 16µM* | . | i | .
CCOC(=O)c1ccc(NS(=O)(=O)c2cc(Br)cc3c2N(C(C)=O)C(C)C3)cc1 (configuration not stated) | . | ? | . | . | i | .
Cc1nnc2sc(-c3csc4c3CCCC4)nn12 | -3% | 8.2µM* | 3% | -3% | 7.3µM* | ?
CCOC(=O)CC(=O)CSc1nc2ccc(C)cc2cc1C#N | 7.1µM* | i | ? | -1% | i | 23µM*
CCCN1CCN(C(=O)Cn2ncc3c4ccccc4n(Cc4cccc(Cl)c4)c3c2=O)CC1 | . | i | . | . | i | .
Cc1c(Cn2ccnc2)c2ccccc2n1CCC(=O)O | . | . | . | -14% | . | 1%
CN(Cc1ccccc1)C(=O)c1ccc(Nc2nc(CN)cs2)nc1 | 2% | i | -8% | . | i | .
Cc1ccc(NC(=O)Cn2c(=O)n(CCc3ccccc3)c(=O)c3sc4ccccc4c32)cc1C | . | i | . | . | ? | .
N=c1c2c(-c3ccccc3)c(-c3ccccc3)n(Cc3ccco3)c2ncn1Cc1ccccc1 | 0% | i | 4% | -1% | i | 2%
COc1ccc(/C=C2/SC(=O)N(CCNC(=O)C3COc4ccccc4O3)C2=O)cc1 (configuration not stated) | 4% | i | -1% | -4% | ? | 0%
O=C(O)CC/C(=C\c1cc([N+](=O)[O-])ccc1Cl)c1nc2ccccc2s1 | -11% | i | -10% | -2% | i | 19%
CCCNC1=C(N(C(C)=O)c2cccc(F)c2)C(=O)c2ccccc2C1=O | 4.6µM* | 1.3µM* | 8.2µM* | 5.8µM* | ? | 0.73µM*

From PubChem
